Screens (PubChem BioAssay)
Only a selection was taken, and hits are over-represented in it overall.
ERG Ets-DNA blk: inhibitors of human ERG Ets domain-DNA interaction. fluorescence polarization, His-ERG Ets domain / labelled DNA. 370,000 tested, 0.028% active. Potency, µM (titrated, usually from 76.9 µM), for inactives: top-dose FP activity, negative = inhibition, usual class: inhibitors. AID 624246; active = well fitted inhibition curve with a large enough effect in the polarisation, with a control signal flat; inconclusive = small, poorly fitted or top-dose-only effect, or effect the other way, or a change in a side signal; inactive = no such curve, though single readings can be large or run the other way; the % refers to the polarisation;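 also: polarization taken with two DNA probes labelled with fluorescein and Texas red; potency is read from the fitted curve at half-maximal effect; % of control where 0% means no effect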
Target sequence (P11308 whole entry, looked up, the tested form may be a part): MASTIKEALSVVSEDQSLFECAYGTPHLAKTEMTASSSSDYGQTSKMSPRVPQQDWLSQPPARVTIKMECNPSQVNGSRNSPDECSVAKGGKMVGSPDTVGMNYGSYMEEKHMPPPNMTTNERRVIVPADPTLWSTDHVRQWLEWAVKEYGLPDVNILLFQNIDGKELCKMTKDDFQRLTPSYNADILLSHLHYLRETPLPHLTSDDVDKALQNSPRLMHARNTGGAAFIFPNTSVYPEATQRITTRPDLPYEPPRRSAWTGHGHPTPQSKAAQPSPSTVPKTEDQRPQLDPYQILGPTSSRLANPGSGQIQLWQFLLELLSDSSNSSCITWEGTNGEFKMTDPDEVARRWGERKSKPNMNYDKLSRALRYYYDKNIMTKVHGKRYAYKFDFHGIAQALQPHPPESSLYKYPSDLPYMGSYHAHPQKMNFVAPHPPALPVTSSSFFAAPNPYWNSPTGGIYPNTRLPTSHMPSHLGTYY
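His-tagged ERG Ets domain (1 uM in the protein solution; 300mM KCl, 50mM Tris-HCl, 1mM EDTA, 1mM DTT, pH 7.5) received compound, then a probe mix of 5 nM fluorescein-DNA and 100nM Texas-615-DNA. Fluorescence polarization was read for both dyes.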
Integrin act MD: activates integrin-mediated alleviation for muscular dystrophy | Potency, µM (highest dose often 38.3 µM), for the others: top-dose activation, hits mostly activators | alpha7betagal myoblasts, beta-gal FDG fluorescence, 48 h | 350,000 tested, 0.064% active;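 also: potency is read from the fitted curve at half-maximal effect; 100% = response of the positive control SU9516; nearly all actives have a fitted effect of over 60% in size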
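Alpha7betagal+/- myoblasts (passage 13) were plated 16-24 hr, then exposed to compounds (1:260 dilution of DMSO stock) for 48 hours at 37C. After MPER lysis, β-galactosidase reporter activity was read as FDG fluorescence (ex 480/em 540) after 30 minutes.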
Giardia killer: kills Giardia lamblia. Giardia lamblia trophozoite viability. activity change, % at 7.66 µM, hits read low. 340,000 tested, 0.15% active. AID 540267; in the data active = activity change below about -80%; inconclusive = between about -30% and that limit;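 also: parasites exposed to compound for two days anaerobically before the ATP read; % is scaled to controls: 0 for no effect and ±100 for the full control effect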
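Giardia trophozoites, 100 cells per well, were exposed to compounds for 48 hrs at 37 deg C under anaerobic conditions; viability was then read as ATP content by bioluminescence after 15-30 min at room temperature.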
Gal4-VP16 FLuc: counter-screen for ROR gamma inhibitors: Gal4-VP16 reporter; Drosophila S2 Gal4-VP16 UAS-luciferase, luminescence, 20 h; Potency, µM (top dose mostly 53.6 µM), inactives show at the highest dose activity, negative = inhibition, hits mostly inhibitors; 310,000 tested, 3.5% active; AID 2546;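 also: Gal4-VP16 expression switched on by copper sulfate through the metallothionein promoter; potency is read from the fitted curve at half-maximal effect; % is scaled to controls: 0 for no effect and ±100 for the full control effect; nearly all actives have a fitted effect of over 50% in size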
RORg inh: inhibitors of mouse ROR gamma transcriptional activity. P51450. Drosophila S2 Gal4-RORgamma UAS-luciferase reporter, 20 h. Potency, µM (titrated, usually from 53.6 µM), for inactives: at the top dose activity change, negative = inhibition, actives largely listed as inhibitors. 310,000 tested, 5.4% active. AID 2551; also: potency is read from the fitted curve at half-maximal effect; % is scaled to controls: 0 for no effect and ±100 for the full control effect; nearly all actives have a fitted effect of over 60% in size
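Read-out: Photinus luciferase luminescence; inhibitors lower reporter signal. Insect Schneider cells with Gal4-ROR gamma fusion under metallothionein promoter, UAS reporter; 700 uM final copper sulfate induction, 20 hr, ambient temperature.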
* marks the source's active call; other numbers are inactive results; u = inconclusive; x = not tested or not shown; ! = not confirmed by another sample; [ ] = remark or other dose. Unless noted, calls follow the shape of the dose curve; as a rule, active = well fitted curve in the direction sought with a large enough effect; inconclusive = small, poorly fitted or top-dose-only effect, or another doubt; inactive = no such curve, though single readings can be large; an effect the other way counts as inactive or inconclusive.

SMILES | ERG Ets-DNA blk | Integrin act MD | Giardia killer | Gal4-VP16 FLuc | RORg inh
CCOc1cc(NC(=S)Nc2ccc(Cl)cc2)c(OCC)cc1NC(C)=O | 2% | 0% | 5 | u | 11µM*
Cc1ccc(NC(=O)c2ccc3ccccc3n2)nc1 | -4% | 0% | -1 | -29% | -31%
CCN(c1ccccc1)S(=O)(=O)c1ccc(C(=O)Nc2nnc(-c3ccco3)o2)cc1 | 4% | -4% | -14 | -7% | 0.1µM*
COc1ccc(-n2ccn(CC(=O)NCCc3ccccc3)c(=O)c2=O)cc1OC | -1% | x | x | x | x
CCN(CC)C(=O)CSc1nc(-c2ccc(C)cc2)nc2c1Cc1c(CO)cnc(C)c1O2 | 6% | x | x | x | x
Cc1cccc(NC(=O)C2(C)Cc3ccccc3C(=O)O2)c1 (centres undefined) | -4% | x | x | x | x
CCc1cc(Cn2nc(-c3ccccc3)cc2C(=O)NCc2ccccc2OC)on1 | -4% | -21% | 12 | x | x
CCCCn1c(-c2ccco2)n[nH]c1=S | 4% | 0% | 7 | 7.1µM* | 4.5µM*
CC(=O)c1cn(CCOc2ccccc2C)c2ccccc12 | 0% | -56% | 7 | 4.5µM* | u
CN(C)c1ccc(NC(=O)c2cnsn2)cc1 | -5% | 6% | u | 10µM* | 10µM*
O=C(NC1=C(Nc2ccc(Cl)cc2)C(=O)c2ccccc2C1=O)c1ccccc1 | 4% | 0% | -15 | u | 14µM*
Cc1ccccc1/C=N/NC(=O)Cn1cnc([N+](=O)[O-])n1 | 2% | 5% | 5 | -2% | -28%
COC(=O)CCSCc1cn2cc(Cl)ccc2n1 | -2% | -7% | -12 | u | 6.3µM*
COc1ccc(C(=O)/C=C/c2ccc(OC(=O)c3cc(OC)c(OC)c(OC)c3)cc2)cc1 | 0% | 27% | -18 | 7.1µM* | 1.8µM*
OCc1nc2ccccc2n1Cc1ccc(Cl)cc1 | 2% | 2% | -19 | 4% | 24%
CC1=C(c2ccccc2)C(=S)NC(C)(C)C1 | 46% | -9% | 28 | 7.1µM* | 2.5µM*
CCCCCn1c(CCCNC(=O)CC)nc2ccccc21 | 2% | 9% | 1 | -6% | u
CCOC(=O)C1(CCCc2ccccc2)CCN(C(=O)c2cnn(CC)c2)CC1 | -10% | 5% | -2 | -2% | -28%
COc1ccc(CNc2ccnc(-c3c(C)noc3C)n2)c(OC)c1 | x | x | x | 2% | 2%
O=C(Cc1ccc(F)cc1)N/N=C/c1ccccn1 | 7% | 0% | -12 | 11% | -32%
NS(=O)(=O)c1ccc(CNC(=S)NC2CCCC2)cc1 | 0% | -668% | 12 | -10% | 2%
C=CCN(CC=C)C(=S)NC(=O)c1ccc(C)c(Br)c1 | -7% | -9% | -2 | 0.13µM* | 0.28µM*
Cc1cc(C)c(S(C)(=O)=O)c(Oc2cccc(C(F)(F)F)c2)n1 | 12% | -4% | 15 | -21%[10 µM] | 15%
O=C(NCCCn1ccnc1)c1sc2cc([N+](=O)[O-])ccc2c1Cl | x | -6% | x | x | x
Cc1nc2c(cnn2-c2ccccc2)c(=O)n1/N=C/c1ccccc1 | 8% | 10µM* | 21 | 2% | 8%
SMILES | ERG Ets-DNA blk | Integrin act MD | Giardia killer | Gal4-VP16 FLuc | RORg inh
COc1ccc(-n2c(N)c(C(=O)NCC3CCCO3)c3nc4ccccc4nc32)c(OC)c1 (centres undefined) | -1% | 0% | -12 | -12% | 27%
S=C(NCc1ccccc1)NCc1cccc(Cl)c1 | 1% | -29% | -11 | u | 10µM*
N#CCCn1c(=O)c(-c2cc(F)cc(F)c2)nc2cnc(Oc3cccc(Cl)c3)nc21 | x | x | x | 2% | 30%
CS(=O)(=O)N1CCN(c2ccccc2NC(=O)c2ccc([N+](=O)[O-])o2)CC1 | 16% | -66% | -98* | 3% | -32%
Cc1ccc(SCC(=O)OCC(=O)NCCC2=CCCCC2)cc1 | 17% | 14% | 2 | x | x
NNC(=O)c1cccc(COc2cccc(Br)c2)c1 | -10% | -8% | -4 | u | 13µM*
CC(C)(C)C(=O)Nc1ccc(C(=O)CN2C(=O)NC3(CCOc4ccccc43)C2=O)cc1 (centres undefined) | 1% | 27% | -13 | x | x
CCOc1ncccc1C(=O)OCC(=O)Nc1ccc(-c2nc3ccc(C)cc3s2)cc1 | -5% | 17% | -18 | u | 0.4µM*
S=C1CCSc2ccc(Cl)cc2N1 | 9% | 3% | 18 | 10µM* | 4µM*
COC(=O)[C@@]1(Cc2ccc(OC)cc2)[C@H]2c3cc(C(=O)N(C)C)n(Cc4ccc(C)c(F)c4F)c3C[C@H]2CN1C(=O)c1ccccc1 | x | x | x | -12% | 25%
N#Cc1ccc(C(=O)NC(=S)N2CCOCC2)cc1 | -1% | 8% | 9 | x | x
O=C(Nc1nc2c(Cl)ccc(Cl)c2s1)C1CC1 | 5% | -3% | -5 | 3% | 11%
Cc1cc(S(=O)(=O)NCc2ccccc2)ccc1OCC(=O)Nc1cccc([N+](=O)[O-])c1 | -2% | -49% | 11 | 11µM* | 34%
Cc1cc(C)cc(NC(=S)NC(=O)CCN2C(=O)c3ccccc3C2=O)c1 | 3% | -6% | -3 | 4.5µM* | 3.5µM*
COc1ccc(CNC(=S)N/N=C/c2ccc(O)c(OC)c2)cc1 | 30% | -14% | -8 | 16µM* | 10µM*
COCCNC(=S)NNC(=O)CSCc1ccc(Cl)cc1Cl | -14% | 18% | -22 | -28% | 10µM*
S=c1[nH]nc(-c2ccco2)n1/N=C/C=C/c1ccco1 | 11% | -13% | -6 | 10µM* | 7.1µM*
O=C(NN=C1CCN(Cc2ccccc2)CC1)c1cc(Br)ccc1O | -5% | -3% | 6 | u | 3.5µM*
COc1ccc(CNC(=S)NC2CCCC2)cc1 | 5% | 0% | -1 | 7.9µM* | 8.9µM*
Cc1csc2ncnc(NNC(=O)c3ccc(Cl)cc3)c12 | -7% | -49% | 0 | 4.5µM* | 1.8µM*
CC(C)N(C(=O)CSc1nc2ccccc2n1Cc1ccccc1)C(C)C | -1% | 9% | 0 | u | u
N=c1ccn(Cc2c(Cl)cccc2Cl)cc1 | -6% | -60% | -3 | 10µM* | u
Cn1cc(CN2CCCC(C(=O)c3nccn3C)C2)c(-c2cccc(Cl)c2)n1 (centres undefined) | 1% | -4% | -7 | 0% | 6%
COc1ccccc1CNC(=O)c1ccc(CS(=O)(=O)c2ccc(C)cc2)o1 | 8% | -18% | -20 | 18% | 18%
O=C(CCN1CCc2ccccc2C1)c1ccc2c(c1)OCCO2 | -2% | -66% | 1 | 4.5µM* | 3.2µM*
O=C(Nc1nnc(-c2ccccc2)o1)c1cc(Cl)sc1Cl | -6% | 7% | 0 | 1.3µM* | 2.2µM*
